AC50 and outcome data for 40 compounds are collected here from PubChem BioAssay (EPA / NIEHS).

Active and inactive are the calls of the source. How the source made its calls: active means hit-call score of the fitted dose curve at least 0.9, where 1 is the maximum; inactive means score below 0.9.

Cytochrome P450 3A4 (Homo sapiens), sequence (P08684 whole entry, looked up): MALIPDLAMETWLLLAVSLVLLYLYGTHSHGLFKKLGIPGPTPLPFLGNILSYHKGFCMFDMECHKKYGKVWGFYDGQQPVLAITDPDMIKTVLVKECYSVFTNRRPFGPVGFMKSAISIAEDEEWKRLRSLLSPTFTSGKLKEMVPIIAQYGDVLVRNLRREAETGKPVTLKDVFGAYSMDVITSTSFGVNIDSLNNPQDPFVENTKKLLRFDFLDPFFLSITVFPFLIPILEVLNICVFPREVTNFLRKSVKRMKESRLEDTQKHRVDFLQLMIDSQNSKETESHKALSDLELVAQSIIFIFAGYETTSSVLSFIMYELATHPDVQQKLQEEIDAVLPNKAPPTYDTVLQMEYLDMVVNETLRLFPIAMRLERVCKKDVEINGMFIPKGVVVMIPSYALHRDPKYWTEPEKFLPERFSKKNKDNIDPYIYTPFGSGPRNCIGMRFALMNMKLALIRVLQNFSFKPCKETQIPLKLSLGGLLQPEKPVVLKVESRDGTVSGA

Read-out in the test: Cytochrome P450 3A4 (Homo sapiens) (UniProt P08684)
Kind of test: LTEA_HepaRG_CYP3A4: Life Technologies and Expression Analysis (LTEA) Assay for CYP3A4 using HepaRG (AID 2283487). Conditions: mRNA level, 48 h; actives raise or lower the signal. Here is the method:
LTEA_HepaRG is a cell based, multiplexed-readout assay that uses HepaRG, a human liver cell line, with measurements taken at 48 hours after chemical dosing on a 96-well plate.LTEA_HepaRG_CYP3A4 is one of 102 assay component(s) measured in the LTEA HepaRG cell culture assay. It is a marker of NR mediated metabolism.Data from the assay component LTEA_HepaRG_CYP3A4 was analyzed into 1 endpoint. This assay endpoint, LTEA_HepaRG_CYP3A4, was analyzed with bidirectional fitting relative to DMSO as the negative control and baseline of activity. Using a type of inducible reporter, measures of mRNA induction for gain or loss-of-signal activity can be used to understand regulation of transcription factor activity. To generalize the intended target to other relatable targets, this assay endpoint is annotated to the cyp intended target family, where the subfamily is xenobiotic metabolism.
A total of 1060 chemcials from the ToxCast library were tested in eight-point concentration-response experiments. Cell culture and cytotoxicity assays were conducted at Thermo Fisher Scientific's Custom Services facility (Madison, WI). A single lot of human HepaRG cells (Thermo Fisher Scientific, Frederick, MD) was used for the cell culture experiments. 96-well format collagen type I coated plates of human HepaRG cells were prepared using established methods. Briefly, cryopreserved HepaRG cells were thawed, plated at a density of approximately 100,000 cells/well in HepaRG Thaw, Plate, and General Purpose media (HPRG770, Thermo Fisher Scientific), and incubated for 48 hours. 0.5% DMSO was selected as vehicle control to balance the requisite need of DMSO in HepaRG cultures to maintain differentiation (for example, baseline metabolism, proportions of hepatocytes vs. cholangiocytes), while enabling further hepatic receptor pathway activation (for example, PXR and CAR) in response to chemical exposure. 48 hours after plating, the culture medium was replaced with HepaRG Serum-Free Incudtion Media. Cells were exposed to each test chemical in duplicate and maintained in CO2 incubators for another 48 hours. Chemical plates were thawed to room temperature and 200x concentrations of treatment groups were prepared. 8-point conentration-reponse curves were made with the highest exposure at 100 uM, followed by half-log dilutions, all in 0.5% DMSO. Each test plate contained variouse controls, induction positive controls (1mM phenobarbital), cytotoxicity positive controls ([…] aflatoxin B1), vehicle controls (0.5% DMSO), and total lysis controls (0.5% DMSO). Cell morphology images were taken using an Essen IncuCyte FLR automated microscope, with six 96-well plates imaged in about 24 minutes. Images were captured and exported and JPEG files. Spent culture media was transfered to black-well plates for the LDH assay, and remaining media was sorted at -80 C for later use. Cells were treated with RLT buffer and frozen until shipped for gene expression analysis. Total RNA was isolated from the cell suspension in 75 uL of Buffer RLT (Qiagen, Germantown, MD 20874) by Quintiles/Expression Analysis (Durham, NC) using a custom isolation procedure. Total RNA from each plate well was transferred to a preamplification plate. Fluidigm's 96.96 Dynamic ArrayTM (Fluidigm, Amsterdam, the Netherlands) technology was used for gene expression analyses by quantitative reverse transcription polymerase chain reaction (qRT-PCR, performed by Quintiles/Expression Analysis, Durham, NC)89. Standard TaqManTM Assays (Applied Biosystems/ThermoFisher Scientific, Foster City, CA) were used to assess the expression of 93 genes selected based on their selectivity and sensitivity to important hepatic receptors known to be modulated by environmental chemicals; importance in human hepatocyte functionality; and hepatotoxicity. […]
For `c1ccc2c(c1)-c1cccc3c1c-2cc1ccccc13`, the concentration at half-maximal activity (AC50) (usually the concentration giving half of the maximal activity seen) was 7.02 µM (active).

Regarding `CCn1nc(C)c2c1C(=O)NCC(c1ccc(O)cc1)=N2`, the AC50 was 29.9 µM (active).

In the case of `O=c1[nH]cnc2c1ncn2[C@H]1CC[C@@H](CO)O1`, the compound was classed as inactive.

Regarding `CCCCCCCC/C=C\CCCCCCCC(=O)OC[C@@H](O)[C@H]1OC[C@H](O)[C@H]1O`, the compound was classed as inactive.

`O=C(O)c1cccc(C(=O)O)c1`: the outcome was inactive.

As for `OCC(CO)(CO)CO`, the call was inactive.

Consider `O=S1(=O)CCCO1`, for which the call was inactive.

Turning to `CCCCN1C(=O)[C@@H]([C@H](O)C2CCCCC2)NC(=O)C12CCN(Cc1ccc(Oc3ccc(C(=O)O)cc3)cc1)CC2`, the concentration at half-maximal activity (AC50) was 1.82 µM (active).

In the case of `CCc1cccc(CC)c1N`, the compound was called inactive.

Take `CCCCCCCCCC`: the compound was classed as inactive.

For `CCCCOC(=O)c1ccccc1`, the compound was called inactive.

Take `c1ccc2cc3ccccc3cc2c1`: the result was inactive.

In the case of `Cc1nccn1-c1ccc(Sc2cccc(C3(C(N)=O)CCOCC3)c2)cc1`, the concentration at half-maximal activity (AC50) was 13.4 µM (active).

In the case of `OC(Cn1cncn1)(Cn1cncn1)c1ccc(F)cc1F`, the call was inactive.

Turning to `COS(C)(=O)=O`, the outcome was inactive.

In the case of `C[C@]12C=CC(=O)C=C1CC[C@H]1[C@@H]3C[C@@H](O)[C@](O)(C(=O)CO)[C@@]3(C)C[C@H](O)[C@@]12F`, the result was inactive.

In the case of `CCCCC(CC)C(=O)OCCOCCOCCOC(=O)C(CC)CCCC` (stereo not given), the compound was called inactive.

As for `Cn1c(=O)c2[nH]cnc2n(C)c1=O`, the result was inactive.

For the compound `CC(C)CC(C)O` (stereo not given), the compound was classed as inactive.

`CCc1ccc(O)c(C(C)(C)C)c1`: the compound was classed as inactive.

Consider `COCc1nnc(-c2ccc[n+]([O-])c2)n1-c1c(Cl)c(Cl)cc2[nH]c(=O)c(=O)[nH]c12`, for which the result was inactive.

With `C=CN1CCCC1=O`, the call was inactive.

As to `NC(=O)NN=Cc1ccc([N+](=O)[O-])o1`, the compound was classed as inactive.

As for `CNC(C)=O`, the compound was classed as inactive.

As for `Cc1ncc([C@@H](CCCCCCc2ccc3c(n2)NCCC3)CC(=O)O)cn1`, the AC50 is 31 µM (active).

Consider `CCCCCOC(C)=O`, for which the result was inactive.

Consider `CCCc1ccccc1`, for which the compound was classed as inactive.

Turning to `Nc1ccn([C@@H]2O[C@H](CO)[C@@H](O)[C@@H]2O)c(=O)n1`, the call was inactive.

As to `CCOC(N)=O`, the result was inactive.

As for `OC[C@H]1O[C@@](CO)(O[C@H]2O[C@H](CO)[C@@H](O)[C@H](O)[C@H]2O)[C@@H](O)[C@@H]1O`, the compound was classed as inactive.

For the compound `CCCCCCCCCCCCCCO`, the outcome was inactive.

For the compound `O=C(O)c1ccc2c(c1)nc(C(=O)NC1CCN(C3CC3)CC1)n2Cc1cc(-c2ccc(Cl)s2)on1`, the call was inactive.

Consider `O=S(=O)(O)c1ccc(N=Nc2c(O)ccc3cc(S(=O)(=O)O)ccc23)cc1`, for which the compound was classed as inactive.

With `NNC(=O)c1ccncc1`, the compound was called inactive.

With `C=CCc1cc(S(=O)(=O)c2ccc(O)c(CC=C)c2)ccc1O`, the half-maximal activity concentration (AC50) is 80.4 µM (active).

As to `CCCCCCOC(=O)CC(CC(=O)OCCCCCC)(OC(=O)CCC)C(=O)OCCCCCC`, the AC50 is 17.7 µM (active).

`OCc1ccccc1`: the outcome was inactive.

Consider `CC(=O)c1ccccc1`, for which the compound was classed as inactive.

On to `CCOc1ccc2[nH]cc(C(=O)NCc3ccccc3)c(=O)c2n1`, for which the AC50 is 29.2 µM (active).

On to `CCN(CC)C(=S)SSC(=S)N(CC)CC`, for which the call was inactive.
